From PubChem BioAssay (NCATS) come the findings set out here.

The target in experiment [1] is Luciferin 4-monooxygenase (Photinus pyralis) (UniProt P08659). Nature of the experiment: Biochemical firefly luciferase enzyme assay for NPC (AID 624030).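 Note: purified P. pyralis luciferase at 10 nM with luciferin and ATP substrate; nearly all actives have a fitted effect of over 70% in size.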 A digest of the protocol:
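Purified P. pyralis luciferase at 10 nM in 50 mM Tris Acetate (final), luminescence read within 5 minutes of enzyme addition to compounds. Activity normalised to PTC124 versus DMSO; concentration-response curves classed by r2, magnitude and activity.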

Experiment [2] concerns ATS95. Nature of the experiment: qHTS profiling for inhibitors of Plasmodium falciparum proliferation (AID 504749). Note: nearly all actives have a fitted effect of over 60% in size. Note: potency is the fitted concentration of half-maximal effect. The conditions noted are these: P. falciparum in erythrocytes, SYBR Green DNA, 72 h; series mostly up to 28.7 µM. A digest of the protocol: (§1)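 Each compound contacts P. falciparum-infected red blood cells for 72 h at 37 C; lysis buffer (Tris, EDTA, saponin, Triton X, SYBR Green I) is added and fluorescence measured next morning; values normalized to controls.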
In general terms: In qHTS, concentration-response curves come from the screen itself.

Experiment [3] has as its system CP185. The experiment is described as above. The conditions noted are these: P. falciparum in erythrocytes, SYBR Green DNA, 72 h; series mostly up to 28.7 µM. A digest of the protocol:
as §1

The subject of experiment [4] is CP237. The experiment is described as above. Conditions: P. falciparum in erythrocytes, SYBR Green DNA, 72 h; series mostly up to 28.7 µM. A digest of the protocol: as §1
Experiment [5] relates to CP250. The experiment is described as above. Conditions: P. falciparum in erythrocytes, SYBR Green DNA, 72 h; series mostly up to 28.7 µM. A digest of the protocol: as §1
Experiment [6] has as its system CP265. Described as above. The conditions noted are these: P. falciparum in erythrocytes, SYBR Green DNA, 72 h; series mostly up to 28.7 µM. The gist of the method:
as §1

Experiment [7] has as its system CP268. Described as above. The conditions noted are these: P. falciparum in erythrocytes, SYBR Green DNA, 72 h; series mostly up to 28.7 µM. The gist of the method:
as §1

Experiment [8] relates to CP269. The experiment is described as above. The conditions noted are these: P. falciparum in erythrocytes, SYBR Green DNA, 72 h; series mostly up to 28.7 µM. The gist of the method:
as §1

The test system of experiment [9] is CP305. The experiment is described as above. Conditions: P. falciparum in erythrocytes, SYBR Green DNA, 72 h; series mostly up to 28.7 µM. The gist of the method: as §1
Experiment [10] concerns CP329. The description is as above. Conditions: P. falciparum in erythrocytes, SYBR Green DNA, 72 h; series mostly up to 28.7 µM. The gist of the method: as §1
The test system of experiment [11] is CP335. Described as above. Conditions: P. falciparum in erythrocytes, SYBR Green DNA, 72 h; series mostly up to 28.7 µM. The gist of the method:
as §1

Experiment [12] has as its system ECU. Described as above. Conditions: P. falciparum in erythrocytes, SYBR Green DNA, 72 h; series mostly up to 28.7 µM. A digest of the protocol:
as §1

Experiment [13] relates to FAB9. The experiment is described as above. Conditions: P. falciparum in erythrocytes, SYBR Green DNA, 72 h; series mostly up to 28.7 µM. The gist of the method: as §1
Experiment [14] relates to JCK. The experiment is described as above. The conditions noted are these: P. falciparum in erythrocytes, SYBR Green DNA, 72 h; series mostly up to 28.7 µM. The gist of the method:
as §1

Experiment [15] relates to N140. Described as above. The conditions noted are these: P. falciparum in erythrocytes, SYBR Green DNA, 72 h; series mostly up to 28.7 µM. A digest of the protocol: as §1
Experiment [16] has as its system P93_24. The description is as above. The conditions noted are these: P. falciparum in erythrocytes, SYBR Green DNA, 72 h; series mostly up to 28.7 µM. The gist of the method: as §1
Experiment [17] deals with PC49. Described as above. Conditions: P. falciparum in erythrocytes, SYBR Green DNA, 72 h; series mostly up to 28.7 µM. A digest of the protocol:
as §1

The subject of experiment [18] is SC27B. The description is as above. The conditions noted are these: P. falciparum in erythrocytes, SYBR Green DNA, 72 h; series mostly up to 28.7 µM. A digest of the protocol:
as §1

The test system of experiment [19] is TAB113. The experiment is described as above. The conditions noted are these: P. falciparum in erythrocytes, SYBR Green DNA, 72 h; series mostly up to 28.7 µM. A digest of the protocol: as §1
The test system of experiment [20] is TAB165. Described as above. Conditions: P. falciparum in erythrocytes, SYBR Green DNA, 72 h; series mostly up to 28.7 µM. The gist of the method:
as §1

Inconclusive results are not listed. The source made the active and inactive calls. Calls come from the whole dose curve; as a rule, active = well fitted inhibition curve with a large enough effect; inconclusive = small, poorly fitted or top-dose-only effect; inactive = flat fitted curve, though single readings scatter.

Luciferin 4-monooxygenase (Photinus pyralis), sequence (P08659 whole entry, looked up): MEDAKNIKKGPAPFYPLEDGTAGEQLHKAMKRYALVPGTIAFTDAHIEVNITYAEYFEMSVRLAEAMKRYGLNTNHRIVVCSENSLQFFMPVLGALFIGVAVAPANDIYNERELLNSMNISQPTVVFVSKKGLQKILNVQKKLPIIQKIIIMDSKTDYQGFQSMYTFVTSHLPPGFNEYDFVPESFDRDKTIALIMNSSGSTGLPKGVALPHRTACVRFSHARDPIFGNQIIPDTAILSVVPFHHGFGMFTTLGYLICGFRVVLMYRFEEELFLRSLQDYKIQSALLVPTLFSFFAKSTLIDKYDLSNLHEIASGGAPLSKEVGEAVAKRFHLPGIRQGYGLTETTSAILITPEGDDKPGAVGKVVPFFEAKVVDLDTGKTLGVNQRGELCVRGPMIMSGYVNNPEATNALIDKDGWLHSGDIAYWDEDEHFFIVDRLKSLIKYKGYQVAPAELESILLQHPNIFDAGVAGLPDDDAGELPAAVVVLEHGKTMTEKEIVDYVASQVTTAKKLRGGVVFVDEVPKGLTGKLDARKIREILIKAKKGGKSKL

Regarding `CC1(C)[C@@H](C=C(Cl)Cl)[C@@H]1C(=O)OCc1c(F)c(F)cc(F)c1F`, the Potency entry in experiment [1], in experiment [2], in [3], in experiment [4], in [5] and in experiment [6] was “inactive” throughout. In addition, the Potency result in [7], in experiment [8], in experiment [9], in [10], in experiment [11] and in experiment [12] was “inactive” throughout. The Potency result in experiment [13], in [14], in experiment [15], in experiment [16], in experiment [17] and in experiment [18] was “inactive” in each case. For the same compound, the Potency result in experiment [19] and in [20] was “inactive” throughout.

For `CCCC(C)C1(CC)C(=O)NC(=S)NC1=O` (stereo not given), the Potency result in experiment [1], in experiment [2], in experiment [3], in experiment [4], in experiment [5] and in [6] was “inactive” throughout. For the same compound, the Potency result in experiment [7], in experiment [8], in [9], in experiment [10], in experiment [11] and in experiment [12] was “inactive” each time. Moreover, the Potency result in [13], in experiment [14], in experiment [15], in experiment [16], in [17] and in experiment [18] was “inactive” in each case. In addition, the Potency entry in experiment [19] and in experiment [20] was “inactive” throughout.

`CC(CO)NC(=O)C1C=C2c3cccc4[nH]cc(c34)CC2N(C)C1` (stereo not given): the Potency entry in [1], in [2], in experiment [3], in [4], in experiment [5] and in experiment [6] was “inactive” throughout. In addition, the Potency entry in experiment [7], in [8], in experiment [9], in experiment [10], in experiment [11] and in [12] was “inactive” in each case. For the same compound, the Potency result in [13], in [14], in experiment [15], in experiment [16], in experiment [17] and in [18] was “inactive” in each case. Further, the Potency result in experiment [19] and in experiment [20] was “inactive” in each case.

For `C[C@@H]1CC[C@H]2[C@@H](C)C(=O)O[C@@H]3OC4(C)CC[C@@H]1C32OO4` (stereo not given in full), the Potency entry in [1] is “inactive”. For the same compound, the Potency in experiment [2] was 11.2 nM (active); in [3], 8.9 nM (active); in [4], 10 nM (active); in experiment [5], 14.1 nM (active); in [6], 7.9 nM (active); in [7], 13.5 nM (active). For the same compound, the Potency was 10.7 nM (active) in experiment [8]; 13.5 nM (active) in experiment [9]; 15.1 nM (active) in [10]; 6.7 nM (active) in experiment [11]; 5.6 nM (active) in experiment [12]; 7.9 nM (active) in experiment [13]. For the same compound, the Potency in experiment [15] was 5.6 nM (active); in experiment [16] it was 3.5 nM (active); in experiment [18], 7.1 nM (active); in experiment [19], 5.6 nM (active); in experiment [20], 3.2 nM (active).

As to `C#CC1(O)C=CC2C3CCC4=CC(=O)CCC4C3CCC21CC` (stereo not given), the Potency result in [1], in experiment [12], in [14] and in experiment [15] was “inactive” throughout. Also, the Potency in experiment [4] is 3550 nM (active); in experiment [7], 7570 nM (active).

On to `NC(Cc1ccc(Oc2cc(I)c(O)c(I)c2)c(I)c1)C(=O)O` (stereo not given), for which the Potency entry in [2], in experiment [3], in experiment [4], in experiment [5], in experiment [6] and in [7] was “inactive” each time. The Potency result in experiment [8], in experiment [9], in [10], in experiment [11], in experiment [12] and in experiment [13] was “inactive” in each case. The Potency entry in experiment [14], in [16], in experiment [17], in [18], in experiment [19] and in experiment [20] was “inactive” each time.

Regarding `COC(C(=O)C(O)C(C)O)C1Cc2cc3cc(OC4CC(OC5CC(O)C(OC)C(C)O5)C(OC(C)=O)C(C)O4)c(C)c(O)c3c(O)c2C(=O)C1OC1CC(OC2CC(OC3CC(C)(O)C(OC(C)=O)C(C)O3)C(O)C(C)O2)C(O)C(C)O1` (stereo not given), in experiment [1], the Potency entry was “inactive”. In addition, the Potency in [2] is 708 nM (active); in experiment [3] it was 1260 nM (active); in experiment [4] it was 89.1 nM (active); in experiment [5] it was 2000 nM (active); in experiment [6], 2240 nM (active); in experiment [7], 1900 nM (active). Besides, the Potency in experiment [8] is 1900 nM (active); in experiment [9] it was 2390 nM (active); in experiment [10], 3380 nM (active); in experiment [11] it was 338 nM (active); in experiment [12], 1000 nM (active); in experiment [13], 2000 nM (active). For the same compound, the Potency was 3980 nM (active) in experiment [14]; 1000 nM (active) in [15]; 794 nM (active) in [16]; 2820 nM (active) in experiment [17]; 1000 nM (active) in experiment [18]; 708 nM (active) in [19]. Further, in [20], the Potency was 794 nM (active).

Regarding `CCOC(=O)/C=C(C)/C=C/CC(C)CCCC(C)C` (stereo not given), the Potency entry in [1], in [2], in experiment [3], in [4], in experiment [5] and in [6] was “inactive” in each case. The Potency result in experiment [7], in [8], in experiment [9], in experiment [10], in [11] and in [12] was “inactive” each time. Also, the Potency entry in experiment [13], in experiment [14], in experiment [15], in experiment [16], in experiment [17] and in [18] was “inactive” throughout. In addition, the Potency entry in [19] and in experiment [20] was “inactive” in each case.

With `CC1(C)S[C@@H]2[C@H](N)C(=O)N2C1C(=O)O` (stereo not given in full), the Potency entry in [1], in experiment [2], in [3], in experiment [4], in experiment [5] and in experiment [6] was “inactive” throughout. For the same compound, the Potency result in experiment [7], in experiment [8], in experiment [9], in experiment [10], in [11] and in experiment [12] was “inactive” in each case. Moreover, the Potency entry in experiment [13], in experiment [14], in experiment [15], in experiment [16], in [17] and in experiment [18] was “inactive” each time. For the same compound, the Potency result in [19] and in [20] was “inactive” in each case.

As for `CCCCCCC(=O)O[C@H]1CC[C@H]2[C@@H]3CCC4CC(=O)C=C(C)[C@]4(C)[C@H]3CC[C@]12C` (stereo not given in full), the Potency result in [1], in [2], in experiment [3], in experiment [5], in [6] and in experiment [7] was “inactive” in each case. In addition, the Potency result in [8], in experiment [9], in experiment [10], in experiment [12], in experiment [13] and in [14] was “inactive” each time. Also, the Potency result in experiment [15], in experiment [16], in [17], in experiment [18], in [19] and in [20] was “inactive” throughout. Also, the Potency in experiment [11] was 8490 nM (active).

`C=C1CC2C(CC[C@]3(C)C(=O)CCC23)[C@]2(C)C=CC(=O)C=C12` (stereo not given in full): the Potency result in experiment [1], in experiment [2], in [3], in [4], in experiment [5] and in experiment [6] was “inactive” in each case. Also, the Potency entry in experiment [7], in [8], in [9], in experiment [10], in experiment [12] and in [13] was “inactive” in each case. Moreover, the Potency result in [14], in experiment [15], in [16], in [17], in experiment [18] and in [19] was “inactive” throughout. In experiment [20], the Potency entry was “inactive”.
